The supplement of paper PMC8728848
This is one part of a sample in which the strongest signals are shown more often than they occur.

Key:
Assay in all cases: glycan array binding signal (z-score within array); higher = stronger binding
Details in all cases: glycan notation: IUPAC condensed, linker removed
[1] = molecular target: Fuc(a1-2)Gal
Outline: (§1)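 Arrays were curated from the Consortium for Functional Glycomics database, 3228 in total, and kept only where the protein sequence was available. Binding is expressed as a within-array Z-score. This score was averaged across arrays of the same protein sequence at different concentrations or buffers and across linkers, and negative values can be read as non-binding.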

[2] = molecular target: Fuc(a1-2)Gal(b1-3)GlcNAc
Outline: as §1

[3] = molecular target: Fuc(a1-2)Gal(b1-3)GlcNAc(b1-3)[Gal(b1-4)GlcNAc(b1-6)]Gal(b1-4)Glc
Outline: as §1

[4] = molecular target: Fuc(a1-2)Gal(b1-3)[Fuc(a1-4)]GlcNAc
Outline: as §1

[5] = molecular target: Fuc(a1-2)Gal(b1-4)Fuc(a1-3)]GlcNAc(b1-2)Man(a1-3)[Fuc(a1-2)Gal(b1-4)[Fuc(a1-3)]GlcNAc(b1-2)Man(a1-6)]Man(b1-4)GlcNAc(b1-4)GlcNAc
Outline: as §1

[6] = molecular target: Fuc(a1-2)Gal(b1-4)GlcNAc6S
Outline: as §1

[7] = molecular target: Fuc(a1-2)[Gal(a1-3)]Gal(b1-4)GlcNAc(b1-6)GalNAc
Outline: as §1

[8] = molecular target: Fuc(a1-2)[GalNAc(a1-3)]Gal(b1-3)GalNAc(b1-3)Gal(a1-4)Gal(b1-4)Glc
Outline: as §1

[9] = molecular target: Fuc(a1-2)[GalNAc(a1-3)]Gal(b1-3)GlcNAc(b1-6)GalNAc
Outline: as §1

[10] = molecular target: Gal(a1-3)[Gal(a1-4)]Gal(b1-4)GlcNAc
Outline: as §1

[11] = molecular target: Gal(b1-3)GlcNAc(a1-3)Gal(b1-4)GlcNAc
Outline: as §1

[12] = molecular target: Gal(b1-3)GlcNAc(b1-2)Man
Outline: as §1

[13] = molecular target: Gal(b1-3)[Fuc(a1-4)]GlcNAc(b1-2)Man
Outline: as §1

[14] = molecular target: Gal(b1-3)[Fuc(a1-4)]GlcNAc(b1-3)Gal(b1-3)[Fuc(a1-4)]GlcNAc
Outline: as §1

[15] = molecular target: Gal(b1-3)[Neu5Ac(b2-6)]GalNAc
Outline: as §1

[16] = molecular target: Gal(b1-4)GlcNAc
Outline: as §1

[17] = molecular target: Gal(b1-4)GlcNAc(b1-2)[Gal(b1-4)GlcNAc(b1-4)]Man(a1-3)[GlcNAc(b1-4)][Gal(b1-4)GlcNAc(b1-2)Man(a1-6)]Man(b1-4)GlcNAc(b1-4)GlcNAc
Outline: as §1

[18] = molecular target: Gal(b1-4)GlcNAc(b1-3)Gal(b1-4)GlcNAc(b1-2)Man(a1-3)[Gal(b1-4)GlcNAc(b1-3)Gal(b1-4)GlcNAc(b1-2)Man(a1-6)]Man(b1-4)GlcNAc(b1-4)GlcNAc
Outline: as §1

[19] = molecular target: Gal(b1-4)GlcNAc(b1-3)Gal(b1-4)GlcNAc(b1-3)Gal(b1-4)GlcNAc(b1-2)Man(a1-3)[Gal(b1-4)GlcNAc(b1-3)Gal(b1-4)GlcNAc(b1-3)Gal(b1-4)GlcNAc(b1-2)Man(a1-6)]Man(b1-4)GlcNAc(b1-4)GlcNAc
Outline: as §1

[20] = molecular target: GalNAc(b1-4)GlcNAc(b1-2)Man
Outline: as §1

[21] = molecular target: Glc(a1-6)Glc(a1-6)Glc
Outline: as §1

[22] = molecular target: GlcNAc(a1-4)Gal(b1-4)GalNAc
Outline: as §1

[23] = molecular target: GlcNAc(a1-4)Gal(b1-4)GlcNAc(b1-3)Gal(b1-4)GlcNAc
Outline: as §1

[24] = molecular target: GlcNAc(a1-6)Gal(b1-4)GlcNAc
Outline: as §1

[25] = molecular target: GlcNAc(b1-3)Gal(b1-4)GlcNAc(b1-3)Gal(b1-4)GlcNAc(b1-2)Man(a1-3)[GlcNAc(b1-3)Gal(b1-4)GlcNAc(b1-3)Gal(b1-4)GlcNAc(b1-2)Man(a1-6)]Man(b1-4)GlcNAc(b1-4)GlcNAc
Outline: as §1

[26] = molecular target: GlcNAc(b1-3)Gal(b1-4)GlcNAc(b1-3)Gal(b1-4)GlcNAc(b1-2)[GlcNAc(b1-3)Gal(b1-4)GlcNAc(b1-3)Gal(b1-4)GlcNAc(b1-6)]Man(a1-6)[GlcNAc(b1-3)Gal(b1-4)GlcNAc(b1-3)Gal(b1-4)GlcNAc(b1-2)Man(a1-3)]Man(b1-4)GlcNAc(b1-4)[Fuc(a1-6)]GlcNAc
Outline: as §1

[27] = molecular target: GlcNAc(b1-3)Gal(b1-4)GlcNAc(b1-3)Gal(b1-4)GlcNAc(b1-3)Gal(b1-4)GlcNAc(b1-2)[GlcNAc(b1-3)Gal(b1-4)GlcNAc(b1-3)Gal(b1-4)GlcNAc(b1-3)Gal(b1-4)GlcNAc(b1-6)]Man(a1-6)[GlcNAc(b1-3)Gal(b1-4)GlcNAc(b1-3)Gal(b1-4)GlcNAc(b1-3)Gal(b1-4)GlcNAc(b1-2)Man(a1-3)]Man(b1-4)GlcNAc(b1-4)[Fuc(a1-6)]GlcNAc
Outline: as §1

[28] = molecular target: GlcNAc(b1-4)GlcNAc(b1-4)GlcNAc
Outline: as §1

[29] = molecular target: GlcNAc6S(b1-3)Gal(b1-4)GlcNAc
Outline: as §1

[30] = molecular target: Man(a1-2)Man(a1-2)Man(a1-6)[Man(a1-3)]Man
Outline: as §1

[31] = molecular target: Man(a1-2)Man(a1-3)Man
Outline: as §1

[32] = molecular target: Man(a1-2)Man(a1-6)[Man(a1-3)]Man(a1-6)[Man(a1-2)Man(a1-2)Man(a1-3)]Man
Outline: as §1

[33] = molecular target: Neu5Ac(a2-3)Gal(b1-3)GlcNAc(b1-2)Man
Outline: as §1

[34] = molecular target: Neu5Ac(a2-3)Gal(b1-3)GlcNAc(b1-2)Man(a1-3)[GlcNAc(b1-4)][Neu5Ac(a2-3)Gal(b1-3)GlcNAc(b1-2)Man(a1-6)]Man(b1-4)GlcNAc(b1-4)GlcNAc
Outline: as §1

[35] = molecular target: Neu5Ac(a2-3)Gal(b1-3)[Neu5Ac(a2-6)]GlcNAc(b1-3)[Fuc(a1-3)[Gal(b1-4)]GlcNAc(b1-6)]Gal(b1-4)Glc
Outline: as §1

[36] = molecular target: Neu5Ac(a2-3)Gal(b1-4)GlcNAc(b1-2)Man(a1-3)[GlcNAc(b1-4)][Neu5Ac(a2-3)Gal(b1-4)GlcNAc(b1-2)Man(a1-6)]Man(b1-4)GlcNAc(b1-4)GlcNAc
Outline: as §1

[37] = molecular target: Neu5Ac(a2-3)Gal(b1-4)GlcNAc(b1-3)Gal(b1-4)GlcNAc(b1-3)Gal(b1-4)GlcNAc(b1-2)Man(a1-3)[Neu5Ac(a2-3)Gal(b1-4)GlcNAc(b1-3)Gal(b1-4)GlcNAc(b1-3)Gal(b1-4)GlcNAc(b1-2)Man(a1-6)]GalNAc
Outline: as §1

[38] = molecular target: Neu5Ac(a2-3)Gal(b1-4)GlcNAc(b1-3)Gal(b1-4)GlcNAc(b1-6)[Gal(b1-3)]GalNAc
Outline: as §1

[39] = molecular target: Neu5Ac(a2-3)Gal(b1-4)GlcNAc(b1-6)GalNAc
Outline: as §1

[40] = molecular target: Neu5Ac(a2-3)Gal(b1-4)GlcNAc(b1-6)[Gal(b1-3)]GalNAc
Outline: as §1

[41] = molecular target: Neu5Ac(a2-3)[GalNAc(b1-4)]Gal(b1-4)GlcNAc
Outline: as §1

[42] = molecular target: Neu5Ac(a2-3)[Neu5Ac(a2-6)]GalNAc
Outline: as §1

[43] = molecular target: Neu5Ac(a2-6)Gal(b1-4)Glc
Outline: as §1

[44] = molecular target: Neu5Ac(a2-6)Gal(b1-4)GlcNAc(b1-2)Man(a1-3)[Neu5Ac(a2-6)Gal(b1-4)GlcNAc(b1-2)Man(a1-6)]Man(b1-4)GlcNAc(b1-4)[Fuc(a1-6)]GlcNAc
Outline: as §1

[45] = molecular target: Neu5Ac(a2-6)Gal(b1-4)GlcNAc(b1-2)Man(a1-6)[Man(a1-3)]Man(b1-4)GlcNAc(b1-4)GlcNAc
Outline: as §1

[46] = molecular target: Neu5Ac(a2-6)Gal(b1-4)GlcNAc(b1-2)[Neu5Ac(a2-6)Gal(b1-4)GlcNAc(b1-4)]Man(a1-3)[GlcNAc(b1-4)][Neu5Ac(a2-6)Gal(b1-4)GlcNAc(b1-2)[Neu5Ac(a2-6)Gal(b1-4)GlcNAc(b1-6)]Man(a1-6)]Man(b1-4)GlcNAc(b1-4)GlcNAc
Outline: as §1

[47] = molecular target: Neu5Ac(a2-6)Gal(b1-4)GlcNAc(b1-3)Gal(b1-3)GlcNAc
Outline: as §1

[48] = molecular target: Neu5Ac(a2-6)Gal(b1-4)GlcNAc(b1-3)Gal(b1-4)GlcNAc(b1-3)Gal(b1-4)GlcNAc(b1-2)Man(a1-3)[Neu5Ac(a2-6)Gal(b1-4)GlcNAc(b1-3)Gal(b1-4)GlcNAc(b1-3)Gal(b1-4)GlcNAc(b1-2)Man(a1-6)]GalNAc
Outline: as §1

[49] = molecular target: Neu5Gc(a2-3)Gal(b1-3)[Fuc(a1-4)]GlcNAc
Outline: as §1

B1: Als3-N (Candida albicans) (protein)
chain: KTITGVFNSFNSLTWSNAATYNYKGPGTPTWNAVLGWSLDGTSASPGDTFTLNMPCVFKFTTSQTSVDLTAHGVKYATCQFQAGEEFMTFSTLTCTVSNTLTPSIKALGTVTLPLAFNVGGTGSSVDLEDSKCFTAGTNTVTFNDGGKKISINVDFERSNVDPKGYLTDSRVIPSLNKVSTLFVAPQCANGYTSGTMGFANTYGDVQIDCSNIHVGITKGLNDWNYPVSSESFSYTKTCSSNGIFITYKNVPAGYRPFVDAYISATDVNSYTLSYANEYTCAGGYWQRAPFTLRWTGYRNSDAGSNGIVIVATTRTVTDSTTAVTTLPFDPNRDKTKTIEILKPIPTTTITTSYVGVTTSYLTKTAPIGETATVIVDIPYHTTTTVTSKWTGTITSTTTHTNPTDSIDTVIVQVP
glycan array binding signal (z-score) [1]: -0.276
glycan array binding signal (z-score) [2]: -0.288
glycan array binding signal (z-score) [3]: -0.291
glycan array binding signal (z-score) [4]: -0.271
glycan array binding signal (z-score) [5]: 2.75
glycan array binding signal (z-score) [6]: -0.257
glycan array binding signal (z-score) [7]: -0.082
glycan array binding signal (z-score) [8]: -0.14
glycan array binding signal (z-score) [9]: -0.223
glycan array binding signal (z-score) [10]: -0.221
glycan array binding signal (z-score) [11]: 2.03
glycan array binding signal (z-score) [12]: 0.065
glycan array binding signal (z-score) [13]: 0.115
glycan array binding signal (z-score) [14]: 2.42
glycan array binding signal (z-score) [15]: 0.915
glycan array binding signal (z-score) [16]: -0.168
glycan array binding signal (z-score) [17]: -0.288
glycan array binding signal (z-score) [18]: 8.26
glycan array binding signal (z-score) [19]: 3.26
glycan array binding signal (z-score) [20]: 0.231
glycan array binding signal (z-score) [21]: -0.244
glycan array binding signal (z-score) [22]: -0.081
glycan array binding signal (z-score) [23]: -0.232
glycan array binding signal (z-score) [24]: -0.233
glycan array binding signal (z-score) [25]: 3.11
glycan array binding signal (z-score) [26]: 2.36
glycan array binding signal (z-score) [27]: 3.08
glycan array binding signal (z-score) [28]: -0.099
glycan array binding signal (z-score) [29]: -0.1
glycan array binding signal (z-score) [30]: -0.257
glycan array binding signal (z-score) [31]: -0.226
glycan array binding signal (z-score) [32]: -0.361
glycan array binding signal (z-score) [33]: -0.29
glycan array binding signal (z-score) [34]: -0.11
glycan array binding signal (z-score) [35]: -0.237
glycan array binding signal (z-score) [36]: -0.08
glycan array binding signal (z-score) [37]: 4.72
glycan array binding signal (z-score) [38]: 0.08
glycan array binding signal (z-score) [39]: -0.202
glycan array binding signal (z-score) [40]: -0.233
glycan array binding signal (z-score) [41]: 2.21
glycan array binding signal (z-score) [42]: -0.049
glycan array binding signal (z-score) [43]: -0.187
glycan array binding signal (z-score) [44]: -0.102
glycan array binding signal (z-score) [45]: -0.309
glycan array binding signal (z-score) [46]: -0.151
glycan array binding signal (z-score) [47]: -0.283
glycan array binding signal (z-score) [48]: 2.56
glycan array binding signal (z-score) [49]: -0.341
